# Compound activity (PubChem BioAssay)
# MEKK3 PB1 HTS: raises or lowers MEK5 binding to the human MEKK3 PB1 domain. Q99759. bead-based flow cytometry, Alexa488-MEK5 binding to MEKK3; actives lie on both sides; 0 = blocked by unlabeled MEK5, 100 = vehicle. binding response (% of control), % at 10 µM. 1.4% of 290,000 active. AID 1529;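 active = binding response more than 3 SD above or below the average of its plate-row segment, actives on both sides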;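 note: Alexa488 bead fluorescence after subtracting the streptavidin-only scavenger bead signal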
# MEKK2mut PB1 HTS: signal of MEK5 binding to mutant human MEKK2 PB1 domain | percent response, % at 10 µM | 0.35% of 290,000 active | bead flow cytometry, Alexa488-MEK5 binding to MEKK2 mutant; in the data active = percent response above about 24%, passing the limit was not always enough
# MEKK2 WT-MEK5: raises or lowers MEK5 binding to wildtype human MEKK2 PB1 domain; Q9Y2U5; bead flow cytometry, Alexa488-MEK5 binding to MEKK2 WT; actives lie on both sides; binding response (% of control), % at 10 µM; 1.1% of 290,000 active; AID 1531; in the data active = binding response below about 67% or above about 130%
# PREPL inh: inhibits the human prolyl oligopeptidase-like enzyme; inhibition, % at 5.96 µM; recombinant PREPL, fluorescence polarization activity-based probe; 0.68% of 320,000 active; in the data active = inhibition above about 43%;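 note: 0% = enzyme with DMSO and 100% = wells lacking enzyme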
# UBC13 polyUb: blocks human UBC13 polyubiquitin chain formation | P61088 | AID 485273 | inhibition, % at 20 µM | 0.47% of 330,000 active | TR-FRET; in the data active = inhibition above about 45%, passing the limit was not always enough
# Target sequence (P61088 whole entry, looked up): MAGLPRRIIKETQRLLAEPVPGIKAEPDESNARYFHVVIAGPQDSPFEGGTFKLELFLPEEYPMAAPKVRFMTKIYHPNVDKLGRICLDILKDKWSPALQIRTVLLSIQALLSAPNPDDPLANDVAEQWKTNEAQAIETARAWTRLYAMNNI
# ATG4B inhibitor: ATG4B (human) cysteine protease inhibition; ATG4B cleavage of LC3-PLA2, NBD-HPC fluorescence, 1 h; inhibition, % at 8.33 µM; 0.51% of 340,000 active; in the data active = inhibition above about 40%
# MEKK2wt confirm: raises or lowers MEK5 binding to wildtype human MEKK2, retest | shares compounds with MEKK3 PB1 HTS | bead flow cytometry, Alexa488-MEK5 binding to MEKK2 WT; actives lie on both sides | binding response (% of control), % at 10 µM | 2.4% of 5,900 active | AID 1892; in the data active = binding response below about 16% or above about 210%; inactive = in between
# MEKK2mut-MEK5: signal of MEK5 binding to mutant human MEKK2, retest; 2% of 5,900 active; bead flow cytometry, Alexa488-MEK5 binding to MEKK2 mutant; percent response, % at 10 µM; shares compounds with MEKK3 PB1 HTS; AID 1893; in the data active = percent response mostly above about 71%, no sharp cut-off; inactive = mostly below about 38%;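 note: higher means compound restores mutant binding toward wildtype level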
# MEKK3-MEK5 inh: confirmation of inhibitors of MEK5 binding to human MEKK3. bead flow cytometry, Alexa488-MEK5 binding to MEKK3; active compounds read low. 1.8% of 5,900 active. shares compounds with MEKK3 PB1 HTS. binding response (% of control), % at 10 µM. AID 1894;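 active = binding response below 72% of control, or above a set upper limit, though filed actives all read lower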;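 note: 100% = DMSO only wells and 0% = binding blocked by excess unlabeled MEK5; lower values mean stronger disruption of MEK5 binding to MEKK3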
# * hit, by the source's call; / = not tested or not shown; [ ] = another dose, or the depositor's remark. This is a sample that favours compounds with a hit; in the whole collection about 3.1% have one here.
SMILES,MEKK3 PB1 HTS,MEKK2mut PB1 HTS,MEKK2 WT-MEK5,PREPL inh,UBC13 polyUb,ATG4B inhibitor,MEKK2wt confirm,MEKK2mut-MEK5,MEKK3-MEK5 inh
CC1=CS(=O)(=O)CC1Sc1ncn[nH]1 (stereo unspecified),64*[inhibitor],5,76,-7,-9,-2,42,0,81
CCCc1ccc(OCc2ccc(C(=O)O)o2)c(OC)c1,107,9,107,-2,11,-3,/,/,/
CCOc1ccc(/C=C/C(=O)NCCc2ccc(OC)c(OC)c2)cc1,147*,1,109,2,-5,-9,102,-3,99
CCC(CC)c1nnc(NC(=O)c2cc([N+](=O)[O-])ccc2N2CCOCC2)s1,/,/,/,18,4,-4,/,/,/
Cc1nc2scc(C)n2c(=O)c1S(=O)(=O)Nc1ccc(OC(F)(F)F)cc1,96,1,94,-13,-9,-2,/,/,/
CC[C@H](C)NC(=O)CCCCCn1c(=S)[nH]c2c([nH]c3ccc(OC)cc32)c1=O,138*,5,118,12,-20,0,97,-3,102
CCOc1ccc2c(C)nc(NC3=NC(C)(C)C=C(C)N3)nc2c1,103,10,128,19,37,-2,/,/,/
CCOc1cc(CNCCO)cc(Br)c1OCc1ccc(Cl)cc1Cl,115,51*,212*,-50,56*,6,204,58,110
O=C(c1ccc2ccccc2c1)c1c[nH]cc1-c1ccccc1,129*,5,105,1,10,1,104,-6,103
C[C@H](NC(=O)c1nc[nH]c1C(=O)N1CCN(C(=O)OC(C)(C)C)CC1)C(=O)OC(C)(C)C,/,/,/,-9,2,-9,/,/,/
COc1ccccc1C(=O)Nc1ccc2nc(SCC(=O)N(C)C)sc2c1,102,1,98,15,5,-15,/,/,/
CC(C)CCOc1cccc(OCC(=O)O)c1,183*,1,96,/,-2,-12,107,4,105
CCOc1ccc2nc(C)cc(C(=O)O)c2c1,0.0*[inhibitor],-23,-7.0*[inhibitor],3,4,0,120,12,100
COC1=CC(=O)C=C(OC)C1(O)CC(C)=O,/,/,/,/,/,-15,/,/,/
COc1ccc2cc(C(=O)C3CCCN(C(=O)c4csnn4)C3)ccc2c1 (stereo unspecified),100,2,94,22,15,-12,/,/,/
Cc1cc(C)cc(OCC(=O)Nc2ccc(N3CCN(C(=O)c4ccco4)CC3)cc2)c1,85,-6,88,23,-8,-4,/,/,/
CC(C)C(NC(=S)NCc1ccccc1)C(=O)O (stereo unspecified),34*[inhibitor],-10,43*[inhibitor],-16,8,-2,95,-2,98
COc1ccc(C(=O)CN2C(=O)NC3(CCCCC3)C2=O)cc1OC,146*,7,125,-13,-4,-10,102,7,106
Cc1ccc(OC(C)C(=O)Nc2ccc(S(=O)(=O)N3CCOCC3)cc2)cc1 (stereo unspecified),97,-2,97,0,-4,-7,/,/,/
Cc1onc(-c2c(F)cccc2Cl)c1C(=O)NC(=S)NC1CCS(=O)(=O)C1 (stereo unspecified),87,-5,89,-12,1,1,/,/,/
CCNC(=S)NC1CC2CCCC(C1)N2Cc1ccco1 (stereo unspecified),81*[inhibitor],-6,91,4,1,-9,117,11,106
O=C(O)C1CCCN(S(=O)(=O)c2ccc(Br)cc2)C1 (stereo unspecified),11*[inhibitor],-55,18*[inhibitor],-7,-3,2,101,2,101
NC(=O)Cn1c(-c2nonc2N)nc2ccccc21,99,-1,101,4,0,-1,/,/,/
